# Experimental data as given in the supplement of paper PMC6555819.
# System: THRa homodimer (NR concentration 90 nM)
# Experiment: PBM binding z-score (relative to random genomic background probes); higher = stronger binding; sequences stand for … in GC…GCGATTGACAGCGTAGAATGAAGG
# How it was run: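 Ligand-free nuclear receptor dimers were bound for 1 h to custom Agilent 4×180K protein-binding microarrays. Detection used antibodies against each partner (one per run). Binding z-scores rest on regression-normalized fluorescence, with random background probes as the reference.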
row,Sequence,PBM binding z-score
1,CCGACTAGGGCATAAGGTTACCATAAGCCAGCCC,1.08
2,CCTAGCAGGCCAGGGTCCCTCAAGCATTTCGCTT,-0.649
3,CGTCAAATTTCAAGGTAACGTAACAGAAAGCAGC,1.27
4,AATACAGAGTCACTAGGCCAGAGTAGGTACGAAT,-0.685
5,AATACAGGCTCACTAGGCCAGAGTAGGTACGAAT,-0.397
6,TCATATAGGTAAAAGGTGAAAATCGGTGTGGTAA,0.242
7,TGTCAAAGTTCAAAGGTAACATAAGTATCCACAC,0.27
8,AGAGTGAGGTTAAGATCAGGGAAACAGAATACAT,1.3
9,CCTAGTTGGTCGGGAGGTCACACACCGGATATGA,2.93
10,ATAGCAAGGTGATCGTGAGGTCGTTGATACTAAC,1.8
11,TCGAGTAGGTTGCCAATGGGGCATTCAGCTTTCT,-0.951
12,CCGACTGGGGCAGAAAGGTTACCACACCATCCGG,-0.368
13,ATCTCTATGTAACCAAGTTCAGTGAATGCCGAAC,0.156
14,AGAATGACGTTATACGTAGATCAGGGAAGAAAGT,-1.02
15,ATATGTAGGTTATCGGGTCATTCCGTTTGCGCAT,2.82
16,GCGTACGGGTCAAAGGTTATAGCATGAATAGAAT,-0.479
17,CCACACAGGTGAGAAGGTAACTCAGCCTCGATTA,0.324
18,CGTCCAAGGTCAAGGTCAGTTAAAGAGACTCGAA,3.3
19,CGAACTAGTTCAGAACAGGACAGTGAAGGATGAT,-0.53
20,TCATATAAGTAAACAGGTGAAAGTCCGTAAGTTA,0.549
21,TCTAGTTGGTCAAACGTCACACACTCGAAATGCG,0.167
22,AACTCTAGGTAAAGATAGTTCAGTGAATGCAAAT,-0.108
